These results are taken from PubChem BioAssay AID1259245 (Vanderbilt High Throughput Screening Facility, 2017).

Molecules are shown by their SMILES. About 1,400 (3.5%) of roughly 40,000 compounds were called active.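 The calls were made as follows: active = any of four per-well response measures lying three or more SD from its plate-wide compound average, in either direction; inactive = the rest, inconclusive results apart.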 Only a selection was taken, and actives are over-represented in it overall.

Chain of Voltage-dependent calcium channel gamma-2 subunit (Mus musculus) + Glutamate receptor 2 (Rattus norvegicus) (O88602 whole entry, looked up): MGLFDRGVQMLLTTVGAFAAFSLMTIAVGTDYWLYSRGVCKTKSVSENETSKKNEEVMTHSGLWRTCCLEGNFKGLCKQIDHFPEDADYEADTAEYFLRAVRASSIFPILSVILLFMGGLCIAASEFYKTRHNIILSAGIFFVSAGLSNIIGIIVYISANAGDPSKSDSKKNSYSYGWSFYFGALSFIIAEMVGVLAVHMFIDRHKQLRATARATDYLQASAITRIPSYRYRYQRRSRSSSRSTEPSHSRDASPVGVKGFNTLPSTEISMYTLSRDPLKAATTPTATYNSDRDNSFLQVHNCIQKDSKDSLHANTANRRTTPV
Chain of Voltage-dependent calcium channel gamma-2 subunit (Mus musculus) + Glutamate receptor 2 (Rattus norvegicus) (P19491 whole entry, looked up): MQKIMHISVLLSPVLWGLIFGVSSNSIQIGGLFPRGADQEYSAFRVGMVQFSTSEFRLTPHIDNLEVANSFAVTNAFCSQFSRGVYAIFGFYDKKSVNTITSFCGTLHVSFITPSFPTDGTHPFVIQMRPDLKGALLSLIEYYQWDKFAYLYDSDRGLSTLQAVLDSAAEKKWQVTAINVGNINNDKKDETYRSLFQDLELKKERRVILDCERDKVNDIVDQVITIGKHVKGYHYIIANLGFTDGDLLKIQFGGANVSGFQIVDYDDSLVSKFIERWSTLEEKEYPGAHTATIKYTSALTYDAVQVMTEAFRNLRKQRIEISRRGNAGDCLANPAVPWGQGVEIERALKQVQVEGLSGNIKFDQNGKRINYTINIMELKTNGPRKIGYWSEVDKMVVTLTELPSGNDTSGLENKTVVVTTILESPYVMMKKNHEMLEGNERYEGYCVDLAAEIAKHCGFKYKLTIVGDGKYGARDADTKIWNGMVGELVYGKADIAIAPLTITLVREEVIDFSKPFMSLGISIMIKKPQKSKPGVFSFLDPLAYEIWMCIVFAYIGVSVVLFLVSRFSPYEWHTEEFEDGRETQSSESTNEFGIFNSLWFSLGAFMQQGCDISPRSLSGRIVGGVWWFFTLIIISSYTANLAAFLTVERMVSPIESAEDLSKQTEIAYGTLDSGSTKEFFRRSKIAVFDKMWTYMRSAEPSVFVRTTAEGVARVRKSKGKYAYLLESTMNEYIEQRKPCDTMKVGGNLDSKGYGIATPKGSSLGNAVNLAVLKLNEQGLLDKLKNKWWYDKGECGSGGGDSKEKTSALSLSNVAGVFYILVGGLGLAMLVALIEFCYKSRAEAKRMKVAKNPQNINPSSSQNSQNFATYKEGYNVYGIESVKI

This assay has as its target Voltage-dependent calcium channel gamma-2 subunit (Mus musculus) + Glutamate receptor 2 (Rattus norvegicus) (UniProt O88602+P19491). The assay can be described thus: modulators of GluA2-stargazin AMPA receptor complexes, primary screen, cell-based, membrane potential dye (AID 1259245). The note with it: HEK293 GluA2+stargazin, membrane potential dye (FDSS), glutamate EC50, at 30 µM, hits were called plate by plate, in both directions; compound max-min signal: compound-alone response (agonism); glutamate slope, % of max: measured here: glutamate response slope, % max.
Regarding `CCN1C(SCC(=O)Nc2cccc(Cl)c2)=NS(=O)(=O)c2ccccc21`, the compound max-min signal was found to be 0.0878; the glutamate response, % of max was 38% (inactive); the glutamate slope, % of max is 62%.
For `O=C(Nc1onc2c1CCCC2)c1nc(-c2cnccn2)no1`, in that order: 0.128, 29.1% (inactive) and 62.8%.
For `CCCOC(=O)CC1C(=O)NCCN1C(=S)NC(=O)c1cccc(Cl)c1` (centres undefined), in that order: 0.102, 20% (inactive) and 39.3%.
For `COc1ccc(-n2nnnc2SC(C)C(=O)Nc2ccccc2Cl)cc1` (centres undefined) the same measures were 0.0851, 29.7% (inactive) and 55.7%.
Turning to `COc1ccc(NC(C)=O)cc1NC(=O)c1ccc(=O)[nH]n1`, the compound max-min signal was found to be 0.159; the glutamate response, % of max was 38.5% (active); the glutamate slope, % of max turned out to be 57.1%.
For `Cn1nnc2c(N(CCc3ccccc3)Cc3ccccc3)ncnc21` the same measures were 0.0947, 34% (inactive) and 57.6%.
On to `Cc1cc(C)c2c(n1)sc1c(=O)n(CC(=O)Nc3ccc(F)cc3F)cnc12`, for which the compound max-min signal stood at 0.126; the glutamate response, % of max was 45.2% (inactive); the glutamate slope, % of max came to 70.3%.
For `O=C(Nn1cnc2c(cnn2-c2cccc(Cl)c2)c1=O)c1ccc(-c2ccccc2)cc1` the same measures were 0.0867, 36% (inactive) and 64%.
For `CCN(CC)C(=O)C(=O)c1cn(CC(=O)N2CCOCC2)c2ccccc12` the same measures were 0.0509, 31.2% (inactive) and 53.3%.
For `CC(C)c1cc(NCCN2CCOCC2)n2ncc(-c3ccccc3)c2n1` the same measures were 0.126, 34% (inactive) and 54.5%.
In the case of `CCSc1ccccc1C(=O)N1CCN(c2ccc(-c3ccccn3)nn2)CC1`, the compound max-min signal was 0.198; the glutamate response, % of max is 34.1% (active); the glutamate slope, % of max turned out to be 45%.
For `COc1ccccc1NC(=O)Cn1cc(-c2nnc(-c3ccco3)o2)c2ccccc21`, in that order: 0.137, 42.8% (inactive) and 63.9%.
For `Cn1nc(NC(=O)/C=C\c2ccc3c(c2)OCO3)c2c1NC(=O)CC2c1ccco1` (centres undefined) the same measures were 0.119, 38.8% (inactive) and 66.5%.
For `COc1cccc(NC(=O)c2ccc(=O)n(Cc3cccc(C(F)(F)F)c3)c2)c1`, in that order: 0.0915, 23.5% (inactive) and 41.6%.
As to `COc1cccc(CNC(=O)CSc2ccc(NC(=O)c3cccc(F)c3)nn2)c1`, the compound max-min signal worked out at 0.0911; the glutamate response, % of max was 24.2% (inactive); the glutamate slope, % of max was 47.4%.
For `Cc1cc(C)c2c(n1)nn1c(NCC(C)C)cc(C)nc21`, in that order: 0.313, 35.7% (active) and 52.5%.
For `COc1ccc(NC(=O)CSc2nccn(-c3cccc(F)c3)c2=O)cc1Cl`, in that order: 0.114, 29.6% (inactive) and 46.8%.
For `O=C(CSc1cc(N2CCN(c3ccccc3F)CC2)ncn1)c1cccs1` the same measures were 0.0768, 53.6% (inactive) and 73.7%.
Turning to `Cc1ccc([N+](=O)[O-])cc1NC(=O)C(=O)NCC(c1cccs1)N(C)C` (centres undefined), the compound max-min signal amounted to 0.155; the glutamate response, % of max is 57.6% (inactive); the glutamate slope, % of max amounted to 83.7%.
For `CCN1CC(c2nc3ccccc3n2Cc2ccc(Cl)cc2)CC1=O` (centres undefined) the same measures were 0.0749, 45% (inactive) and 70.4%.
For `CCSc1ccccc1C(=O)NCC(O)(c1ccccc1)C1CC1` (centres undefined), in that order: 0.0554, 28.7% (active) and 57.8%.
For `COc1ccc(CNC(=O)N2CCC(c3cccs3)CC2)cc1` the same measures were 0.14, 40.4% (inactive) and 59.7%.
As for `CN1C(=O)Cc2cc(NC(=O)NC(c3ccccc3)c3ccccc3)ccc21`, the compound max-min signal stood at 0.121; the glutamate response, % of max was 41.8% (inactive); the glutamate slope, % of max was determined as 60.5%.
For `CC1CCN(C(=O)C(=O)Nc2c3c(nn2-c2ccc(F)cc2)CSC3)CC1`, in that order: 0.0271, 24.1% (inactive) and 44.2%.
`Cc1cc(S(=O)(=O)NCC(O)c2ccc(C(F)(F)F)cc2)ccc1F` (centres undefined): the compound max-min signal turned out to be 0.256; the glutamate response, % of max is 28.2% (active); the glutamate slope, % of max is 41.3%.
For `COC(=O)c1ccc(NC(=O)CSc2nc(-c3ccccc3)c(N)s2)cc1`, in that order: 0.12, 38.3% (inactive) and 63%.
As for `O=c1ccc2cc(S(=O)(=O)Nc3cc(Cl)ccc3O)ccc2o1`, the compound max-min signal turned out to be 0.209; the glutamate response, % of max is 16.4% (active); the glutamate slope, % of max is 35.5%.
For `CCOC(=O)N1CCc2c(sc(NC(=O)c3ccccc3Cl)c2-c2nc3ccccc3s2)C1` the same measures were 0.11, 43.3% (inactive) and 61.3%.
As for `Cc1cc(C)c2c(n1)sc1c(=O)n(CC(=O)Nc3ccccc3Br)cnc12`, the compound max-min signal worked out at 0.125; the glutamate response, % of max is 47% (inactive); the glutamate slope, % of max came out at 70.2%.
For `CCOc1ccc(C(=O)Nc2sc3c(c2-c2nc4ccccc4s2)CCN(C)C3)cc1` the same measures were 0.114, 34.3% (inactive) and 50.1%.
For `CN(C)C(CNC(=O)C(=O)Nc1ccc2c(c1)OCCO2)c1cccn1C` (centres undefined) the same measures were 0.0533, 30.5% (inactive) and 63.5%.
For `COc1ccc(CC(=O)NCCOc2cc(C)cc(C)c2)cc1OC`, in that order: 0.0873, 52% (inactive) and 63.4%.
For `O=[N+]([O-])c1cccc(S(=O)(=O)NCC(c2cccs2)N2CCOCC2)c1` (centres undefined), the compound max-min signal was 0.129; the glutamate response, % of max was 23.5% (active); the glutamate slope, % of max was 44.4%.
For `Cn1nnc2c(N3CCN(C(=O)c4cc5ccccc5o4)CC3)ncnc21` the same measures were 0.0567, 24.9% (inactive) and 41.7%.
Take `COc1ccc(-c2cc3ccc4c(c3oc2=O)CN(C2CCS(=O)(=O)C2)CO4)cc1OC` (centres undefined): the compound max-min signal worked out at 0.083; the glutamate response, % of max was 20.7% (inactive); the glutamate slope, % of max amounted to 43.1%.
For `Cc1ccc(C(=O)CSc2nccn(-c3ccc(Cl)cc3)c2=O)c(C)c1`, in that order: 0.0972, 25.5% (inactive) and 43.4%.
In the case of `O=S(=O)(c1ccc(F)cc1F)N1CCN(c2ccc(-c3cccs3)nn2)CC1`, the compound max-min signal was 0.0403; the glutamate response, % of max was 12.3% (inactive); the glutamate slope, % of max is 30.1%.
For `COCCNC(=O)Cn1cc(-c2nnc(C)o2)c2ccccc21`, in that order: 0.0888, 38.9% (inactive) and 57.5%.
